In the library only some 32% were active in any assay of this set; here they are far more common.
PostGolgi ctrl: yeast control strain growth, post-Golgi counter-screen; efflux-deficient yeast background strain, growth absorbance A615, 16 h; inhibition, % at 10 µM; hit rate 5% among 98,000
CYP2C9 inh: blocks human cytochrome P450 2C9; P11712; CYP2C9 Supersomes, luciferin-H conversion, luminescence; inhibition, % at 5 µM; hit rate 20% among 96,000; AID 777;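 active = blocking of liver enzyme CYP2C9 beyond about 50% at 5 µM, limit read from the data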
CYP2C19 activ: activators of human cytochrome P450 2C19. P33261. 96,000 tested, under 10 active. activation factor at 5 µM. AID 1025. recombinant CYP2C19, luciferin-H EGE luminescence; active compounds read high; 0 = fully inhibited enzyme, 1 = untreated enzyme;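 active = activation factor of at least 2 at 5 µM in the primary screen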;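 also: 0 = wells with 2.5 mM tranylcypromine and 1 = vehicle-only wells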
Target sequence (P33261 whole entry, looked up): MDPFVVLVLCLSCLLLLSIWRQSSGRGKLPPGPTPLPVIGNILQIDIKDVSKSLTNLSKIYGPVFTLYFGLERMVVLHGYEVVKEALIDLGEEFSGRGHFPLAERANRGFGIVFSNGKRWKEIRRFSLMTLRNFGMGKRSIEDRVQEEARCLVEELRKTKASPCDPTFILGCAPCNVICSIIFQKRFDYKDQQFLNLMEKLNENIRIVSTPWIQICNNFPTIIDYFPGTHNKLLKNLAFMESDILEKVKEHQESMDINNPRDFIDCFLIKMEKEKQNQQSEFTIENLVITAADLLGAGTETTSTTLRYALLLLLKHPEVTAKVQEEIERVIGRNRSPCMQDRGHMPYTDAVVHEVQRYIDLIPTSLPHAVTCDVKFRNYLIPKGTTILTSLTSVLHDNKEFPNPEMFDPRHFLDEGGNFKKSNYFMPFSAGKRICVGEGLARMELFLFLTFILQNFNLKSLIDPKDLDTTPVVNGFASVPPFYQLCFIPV
CYP2C19 inhib: blocks human cytochrome P450 2C19; P33261; CYP2C19 Supersomes, luciferin-H EGE luminescence, 30 min; inhibition, % at 5 µM; hit rate 21% among 96,000;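 active = CYP2C19 inhibition above a set limit at 5 µM in the primary screen, cut at about 50% in these data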;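 also: plate controls were negative control wells for no effect and 2.5 mM tranylcypromine positive control for full effect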
CYP2C9 act: CYP2C9 (human) activation | hit rate 1.4% among 96,000 | AID 1024 | activation factor at 5 µM | recombinant CYP2C9, luciferin-H conversion, luminescence; active compounds read high; factor 1 = untreated enzyme, 0 = blocked;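 active = activation factor of 2 or more for CYP2C9 at a 5 µM dose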;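 also: 0 = sulfaphenazole-blocked wells and 1 = vehicle-only wells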
PostGolgi yeast: growth inhibition of a yeast mutant, post-Golgi transport screen; post-Golgi transport phenotypic cell assay; inhibition, % at 10 µM; hit rate 0.9% among 98,000; AID 739;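 also: yeast cells grown in 1536-well plates; yeast grown about 18 h at 30C before absorbance read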
The depositor's hits bear a star; x = no result given. Rule as the data show it, unless noted: active = inhibition above about 30%; inactive = the rest.

SMILES	PostGolgi ctrl	CYP2C9 inh	CYP2C19 activ	CYP2C19 inhib	CYP2C9 act	PostGolgi yeast
c1cc2[nH]snc2c2nc(C3CC3)nc12	0.5	8.2	0.7	26.4	0.9	-1.2
COc1cccc(CN(Cc2ccco2)C(c2ccc(F)cc2)c2nnnn2C(C)(C)C)c1 (configuration not stated)	3.4	50.6*	0.6	44.1	0.5	-2.8
CCOC(=O)N1CCN(CC(=O)N2c3ccccc3CC2C)CC1 (configuration not stated)	4.2	-12.0	1	3.9	1.1	-0.9
CC1(C)Cc2c(ccc3ccccc23)-c2nnc(-c3cccnc3)n21	15.1	-32.0	1.1	-7.7	1.3	9.1
O=C(COc1ccc2ccccc2c1Br)N1CCN(c2ccccn2)CC1	36.7*	9.3	0.2	84.3*	0.9	-14.3
CCNS(=O)(=O)c1cc(S(C)(=O)=O)ccc1Cl	3.4	-68.9	1	2.9	1.7	-1.8
CN(Cc1ccccc1)S(=O)(=O)c1ccc2[nH]cc(C(=O)NCC3CCCO3)c(=O)c2c1 (configuration not stated)	6.1	x	x	x	x	8.6
CCOc1cc(NC(=S)Nc2cccc(OC)c2)c(OCC)cc1NC(=O)C(C)C	-4.0	14.5	1	3.6	0.9	-0.2
Cc1ccc2nc(Cc3ccc(N)cc3)oc2c1	2.6	31.5	0.3	69.2*	0.7	-2.2
Cc1cc(C)n(-c2ccc(C(=O)Nc3ccc4c(c3)OCCO4)cc2)n1	-1.8	22.2	0.5	50.0*	0.8	-10.1
CCC(C)N=CC1=C(O)CC(c2ccccc2)CC1=O (configuration not stated)	7.5	45.3	0.5	52.0*	0.5	-9.3
Cc1noc(C)c1CSc1nnc2ccccn12	5.8	10.0	0.8	21.6	0.9	-0.9
CCOC(=O)c1ccc(NC(=O)COc2ccccc2OC)cc1	21.4	10.6	0.7	31.5	0.9	-3.0
CC(=O)NCCn1c(SCC(=O)NCCC2=CCCCC2)nc2ccccc2c1=O	-7.5	19.5	0.7	31.0	0.8	8.2
Cc1cc(C)cc(C(=O)N2CCC(C(N)=O)CC2)c1	-2.5	-81.4	1	-0.1	1.8	12.3
c1coc(-c2nnc3sc(Cc4cccs4)nn23)c1	1.8	54.7*	0.3	68.6*	0.5	21.1
CCOc1ccccc1NC(=O)N1CCC(n2nnc3cc(C)ccc32)CC1	7.8	-22.0	0.1	90.0*	1.2	-1.1
O=C(NCCCn1ccnc1)c1ccc(Br)o1	0.9	34.5	0.4	59.1*	0.7	-9.2
CCOc1cc(C2C(C(=O)OC)=C(C)N=C3SCCC(=O)N32)ccc1OC(C)=O (configuration not stated)	-2.7	30.4	0.6	35.4	0.7	1.1
COc1cccc(N(C(=O)c2ccco2)c2nc(-c3sc(NC(=O)c4ccco4)nc3C)cs2)c1	13.7	54.8*	0.6	41.3	0.5	-3.1
CCCn1c(NCc2cc(C)ccc2O)nc2ccccc21	2.4	24.7	0.5	52.6*	0.8	-12.2
O=P(O)(O)COc1ccccc1P(=O)(c1ccccc1)c1ccccc1	9.8	-8.1	1	1.9	1.1	-13.2
N#CCOC(=O)c1sccc1-n1cccc1	5.9	-95.2	0.9	9.3	2*	3.8
CCn1c(SCC(=O)Nc2cc(C)on2)nnc1-c1ccc(S(=O)(=O)N2CCN(C)CC2)cc1	-1.6	12.7	1.2	-23.6	0.9	7.8
COc1cc(NC(=S)Nc2cccc(Cl)c2Cl)c(OC)cc1Cl	2.5	-5.9	0.9	8.6	1.1	-1.5
SMILES	PostGolgi ctrl	CYP2C9 inh	CYP2C19 activ	CYP2C19 inhib	CYP2C9 act	PostGolgi yeast
COc1ccccc1C(=O)NCCCn1cc(Br)c(C)n1	10.5	20.8	0.3	73.1*	0.8	8.6
CCOC(=O)C(C)Sc1nnc(-c2ccccc2O)n1-c1ccc(C)cc1 (configuration not stated)	11.0	26.0	0.5	48.4	0.7	7.3
CCc1nc(N)c(C#N)c(-c2ccc(F)cc2)c1C	-1.5	3.9	0.6	36.5	1	-2.1
O=S(=O)(c1ccccc1)c1cnc(-c2cccnc2)nc1-c1ccc(Cl)c(Cl)c1	5.8	63.9*	0.3	71.9*	0.4	0.0
Cc1ccc2c3c1C1(C(=O)N3C(C)(C)CC2C)C(C#N)=C(N)Oc2cc(O)ccc21 (configuration not stated)	1.6	89.3*	0.3	69.7*	0.1	-2.0
CCn1c(SCc2ccccc2)nnc1-c1cccs1	6.1	x	x	x	x	3.7
O=S(=O)(c1ccc(Cl)cc1)n1ccc2cccnc21	8.7	x	x	x	x	-4.2
Cc1ccc(S(=O)(=O)N2CCN(c3cc4c(cc3[N+](=O)[O-])n(C)c(=O)n4C)CC2)cc1	25.3	80.6*	0.2	75.8*	0.2	-2.4
CCOC(=O)c1cccc(NC(=O)CCS(=O)(=O)c2cccc3nsnc23)c1	5.2	72.4*	0.2	77.4*	0.3	-0.3
O=C1c2ccccc2C(=O)N1CCc1csc(-c2cccc(F)c2)n1	42.3*	52.2*	0	100.0*	0.5	-4.8
CC(C)=CC(=O)Nc1ccc(Br)cc1	2.1	73.2*	0.8	23.0	0.3	2.5
O=C(Nc1ccc(Oc2cccnc2)cc1)c1ccccc1F	21.5	96.6*	0.1	93.1*	0	16.2
COC(=O)c1cc(S(=O)(=O)N2CCOCC2)ccc1Sc1ccccc1N	1.1	37.0	0.9	5.2	0.6	1.9
c1ccc2c(N3CCCCCC3)nc(-c3ccncc3)nc2c1	67.8*	79.6*	0.2	76.0*	0.2	26.8
Cc1ccccc1Nc1nc(-c2sc(NC(=O)c3ccc([N+](=O)[O-])cc3)nc2C)cs1	15.8	44.5	0.5	52.5*	0.6	-7.5
O=C(O/N=C/c1ccc2c(c1)OCO2)c1ccccc1Cl	15.5	-26.0	0.6	39.7	1.3	-3.0
CNC(=S)N1CCN(c2ccccc2OC)CC1	-2.2	22.8	0.7	25.6	0.8	-2.0
O=C(N/C(=C/c1ccco1)C(=O)N1CCCCC1)c1cccs1	27.0	-23.4	1.2	-20.5	1.2	-7.1
Cc1cc(Cl)ccc1OCC(=O)NCCOc1nc(N2CCOCC2)nc(N2CCOCC2)n1	2.5	23.0	0.8	19.1	0.8	8.3
Cc1cc(C)n(-c2nnc(C)n2/N=C/c2ccccc2O)n1	0.5	9.3	0.8	16.1	0.9	1.6
COc1ccc(CC(=O)Nc2ccc(-c3cn4ccc(C)cc4n3)cc2)cc1	23.3	41.4	0.3	66.9*	0.6	0.3
CCCCCCn1c(C(C)O)nc2ccccc21 (configuration not stated)	10.8	-6.4	0.7	33.8	1.1	0.0
CCc1cc2c(CN3CCN(CCO)CC3)cc(=O)oc2cc1O	9.8	-34.6	0.9	6.4	1.3	-5.8
CSC1=NCCN1C(=O)c1ccc(S(=O)(=O)N2CCCC2)cc1	-0.5	-5.4	1.1	-6.1	1.1	2.6
